From ChEMBL document CHEMBL4513216, “Probing the Open Global Health Chemical Diversity Library for Multistage-Active Starting Points for Next-Generation Antimalarials” (ACS Infect Dis, 2020)
The campaign covered roughly 69,000 compounds. About 8,600 (12%) showed an effect of 50% or more. The sample holds strong results, similar compounds and a random draw of the others, so the mix is not that of the screen.

What follows are compounds tested on Plasmodium berghei (assay: Screen against P. berghei liver stage (PbLuc), transformed with Luciferase, at 10uM). Settings: tested at 10 uM.
Format: functional, HepG2

| Compound | INHIBITION [%] |
| --- | --- |
| CC(C)CC(=O)N1CCC2(CC1)OC(C(N)=O)Cn1ccnc12 (stereo not drawn) | 7.7 |
| COc1cc(C(C)=O)ccc1OCC(=O)N(C)Cc1cnn(C)c1 | 40.9 |
| CCCc1n[nH]c(C2CN(C(=O)c3ccc4c(c3)COC4)CCO2)n1 (stereo not drawn) | 15.5 |
| CCNc1ncc(CN(CCN(C)C)Cc2ccc(C)s2)cn1 | 35 |
| Nc1nc2c(c(NC(=O)Nc3ccccc3)n1)CCCC2 | 32.1 |
| Cc1cc(C)n(CCC(=O)N2CCC(c3nc(C)no3)CC2)n1 | 47.4 |
| CC(C)(C)c1cc(NC(=O)CN2CCC(N3CCNC3=O)CC2)on1 | 3.73 |
| COCCNc1ccccc1CNC(=O)NCc1nc(C)c(C)s1 | 72 |
| CN1CC(=O)N(c2ccccc2)CC12CCN(Cc1cccnc1)C2 (stereo not drawn) | 8.47 |
| CN1C(=O)[C@@H]2CC[C@H]1CN(c1ncnc3ccsc13)C2 | -15.1 |
| CC(=O)N1CCc2ccccc2C1CC(=O)NCc1nnc(C)o1 (stereo not drawn) | 61.2 |
| CN(C)CCN1CCOCC2(CCCN(C(=O)c3ccoc3)C2)C1 (stereo not drawn) | 30.3 |
| Cc1ccsc1C(=O)N1CCc2ncc(CN3CCCC3)n2CC1 | 8.6 |
| CCn1cc(CN2CCCN(C(=O)c3cc(C)no3)CC2)cn1 | 25.4 |
| O=C(NCCNc1ncccn1)N1CCN(C2CCCC2)CC1 | 21.6 |
| Cn1ncc2c(N3CCS(=O)(=O)CC3)nc(-c3cccnc3)nc21 | 35 |
| Cc1cc(C(=O)N[C@H](C)c2onc(C)c2C(=O)O)c(C)o1 | -12.2 |
| O=C(N[C@@H]1CN(Cc2cccc3[nH]ccc23)C[C@H]1O)c1cscn1 | -10.8 |
| Cc1nc(Nc2ncccn2)cc(C2CCCN2Cc2ncc[nH]2)n1 (stereo not drawn) | 18.9 |
| CCOC(C)C(=O)Nc1ccc(Sc2nncn2C)c(Cl)c1 (stereo not drawn) | 64.4 |
| Cc1cccc(CO[C@@H]2CC[C@H]3[C@H]2OCCN3Cc2ccoc2)n1 | 67.5 |
| Cc1ccc(C)c(S(=O)(=O)CCNC2CCc3ncnn3C2)c1 (stereo not drawn) | -21.9 |
| COCCc1nnc(NC(=O)CSCc2ccccc2)o1 | 2.84 |
| Fc1ccc(-c2nc(CNCCn3cccn3)cs2)cc1 | 4.02 |
| O=C1OCCC1N1CCN(c2cnccn2)CC1 (stereo not drawn) | 3.69 |
| CCn1cnnc1CCNS(=O)(=O)N1CCCC1c1ccco1 (stereo not drawn) | 27.7 |
| CC(C)=CCCC1(C)CCC(=O)N(CCNc2nc(C)cc(=O)[nH]2)C1 (stereo not drawn) | 18.5 |

| Compound | INHIBITION [%] |
| --- | --- |
| CCN(Cc1cccnc1)CC1CCCO1 (stereo not drawn) | -0.113 |
| COc1ccc(CN2CC(O)CN(C(=O)CC(C)C)CC2=O)cc1 (stereo not drawn) | 19.2 |
| CNc1nc(C)c(C(=O)N2C[C@@H]3CC[C@H]2CN(c2cnccn2)C3)s1 | -26.1 |
| CN(C)CC1CN(Cc2nc(-c3ccccn3)no2)CCO1 (stereo not drawn) | -11.4 |
| CNC(=O)c1ccc(C(=O)N2CCC(Nc3cccnn3)CC2)cn1 | -0.219 |
| CCCN1CCCn2c(nc(CNC(=O)c3ccsc3)cc2=O)C1 | 18.5 |
| O=C(COCC1CCCCO1)N1CCN(Cc2ccccc2F)C(=O)C1 (stereo not drawn) | 45.6 |
| COc1ccc(C2CC(=O)NCc3nc(N(C)C)sc32)c(O)c1 (stereo not drawn) | 36.6 |
| CCOCc1nc2c(c(NC(CC)c3ccnn3C)n1)CCNCC2 (stereo not drawn) | 40.6 |
| Cc1cc(C)n(CC2CCCN2C(=O)CCc2ccco2)n1 (stereo not drawn) | 27.25 |
| CCC(CC)CS(=O)(=O)NC(=O)C1CCC1 | 7.49 |
| Cc1ccc(N2CC[C@H]3C[C@@H](C(=O)N4CCOCC4)O[C@H]3C2)nn1 | 34.1 |
| CN1CCN(c2cnn(Cc3ccc(S(C)(=O)=O)cc3)c(=O)c2)CC1 | 51.5 |
| Cc1csc(CCNC(=O)N2CCC(C(N)=O)CC2)n1 | 36.9 |
| CN(C)CCCNC(=O)c1ccc(N(C)S(C)(=O)=O)cc1Cl | 64.1 |
| CC(C1CCN(Cc2cnn(C)c2C2CC2)CC1)N1CCCC1 (stereo not drawn) | 40.9 |
| CN(Cc1ccsc1)C(=O)CN1CCCCC1Cn1cccn1 (stereo not drawn) | -96.9 |
| COc1ccccc1OC1CN(C(=O)c2ccccc2C(C)=O)C1 | 65.7 |
| CCC(C(=O)NCc1csc(-c2ncccn2)n1)n1cccn1 (stereo not drawn) | 60.4 |
| CC(C)Nc1ncnc2c1CCNCC2 | 43.8 |
| COc1ccc(CCNC(=O)CN2CCCC2c2noc(C)n2)cc1 (stereo not drawn) | -3.2 |
| COc1cc(N(C)Cc2cccc(-n3cccn3)c2)nc(N)n1 | 80 |
| COc1ccc(C2=CCN(C(=O)C3CC(=O)N(C4CC4)C3)CC2)cc1 (stereo not drawn) | 40.3 |
| CCc1cc(C(F)(F)F)c2c(C3CCN(C(=O)COC)CC3)noc2n1 | 52 |
| Cn1cc(CN2CCn3cc(CNC(=O)C4CCC4)nc3C2)cn1 | 14.4 |
| COc1cncc(-n2ccnc2-c2ccc(C(=O)O)s2)c1 | 14.6 |
